This is part of a sample that, as a whole, favours compounds with a hit. Of some 83,000 tested, about 20% had one in any assay.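 Testing used 96-well plates and a 48-hour single-concentration exposure. Example: -40 means 40% of the starting cells died.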 Activity calls are given as the source filed them. How the source made its calls: active means growth percent below 10; inactive means the rest.

In the assay the test system is SNB-19 CNS. Description: NCI-60 one-dose screen, 48 h (100 = growth as untreated, 0 = no growth, -100 = all killed). The settings on record: 10 µM.
For `COc1cc(Cl)cc(-c2nn(-c3cccc(NC(=O)Nc4ccc(Cl)c(Cl)c4)c3)cc2-c2ccncc2)c1`, the growth is 17.8% (inactive).

In the case of `COc1cc2cc3c(nc2cc1OC)CCN3Cc1ccc(NC(=O)c2ccc(Cl)c(C(F)(F)F)c2)cc1`, the growth is 86.6% (inactive).

For the molecule `CCOC(=O)N1C/C(=C/c2ccc(Cl)cc2)C(=O)/C(=C/c2ccc(Cl)cc2)C1`, the growth is 77.3% (inactive).

Consider `c1ccc(CSc2nnc3c4c5c(sc4nc(-c4cccnc4)n23)CCCCCC5)cc1`, for which the growth was 46.5% (inactive).

Take `Cc1cc2ccccc2nc1-c1ccccc1F`: the growth is 110% (inactive).

As for `COc1ccc(S(=O)(=O)Nc2c(/C=C\c3cc(OC)c(OC)c(OC)c3)ccc(OC)c2O)cc1`, the growth was 48.5% (inactive).

`N=C(N)c1ccc(-c2ccc(-c3cccs3)s2)s1`: the growth was -13.4% (active).

Take `CSc1cc(SC)ncn1`: the growth was 91% (inactive).

Take `Cn1c(C(N)=O)cc2c1-c1nc(Nc3ccccc3)ncc1CCC2`: the growth is 58.4% (inactive).

With `CCOC(=O)N/N=C\C(C)=N\NC(=O)OCC`, the growth was 98.5% (inactive).

For `Nc1cc2c(cc1Cl)-c1ccc([N+](=O)[O-])cc1/C2=N\O`, the growth was 93.6% (inactive).

Regarding `Cc1cccc(C)c1NC(=O)c1sc2nc3c(cc2c1N)C(=O)CCC3`, the growth was 66.5% (inactive).

With `Cc1cc(C)c(CCc2cc(C)c(C)cc2C)cc1C`, the growth is 105% (inactive).

Turning to `CCN1CCC(CCOC)(CN2c3ccccc3Sc3ccc(Cl)cc32)C1` (centres undefined), the growth was 70.8% (inactive).

Turning to `COc1ccc(OC)c(/C=C/c2nc(SCc3ccccc3)n(-c3ccc(Cl)cc3)n2)c1`, the growth is 61.4% (inactive).

In the case of `CN1CCC(CNc2cc(C3(C(=O)Nc4cc(C(=O)Nc5ccc(Cl)c(C(F)(F)F)c5)ccc4F)CC3)ncn2)CC1`, the growth was -34.1% (active).

In the case of `Cc1ccc(NC(=O)NC2CCCCC2)cc1`, the growth is 102% (inactive).

For the molecule `CC1CN(Cc2ccccc2)C(=O)NC1=O` (centres undefined), the growth is 92% (inactive).

`COc1cc(Cc2cc(-c3ccc(Cl)cc3)n[nH]c2=O)ccc1O`: the growth is 86.2% (inactive).

Consider `CN(C)CCNC(=O)c1cccn2c(=O)c3cc4ccccc4cc3nc12`, for which the growth is 17.6% (inactive).

As to `CC(=O)CSC(C)=O`, the growth is 100% (inactive).

As to `c1ccc(C(NC2CC3CCC2C3)c2ccccc2)cc1` (centres undefined), the growth is 99% (inactive).

As to `CC(C)=CCc1cc(O)cc2c1OC(C=C(C)C)C1=C2C(=O)C2=C(C1=O)S(=O)(=O)CCN2` (centres undefined), the growth was 46.2% (inactive).

`COc1cc2c(cc1OCCCN1CCN(c3ncnc4ccccc34)CC1)N=CC1CCCN1C2=O` (centres undefined): the growth was 12% (inactive).

Turning to `Cc1cccc(Cl)c1NC(=O)c1ccc2nc(NC(=O)NC3CCN(C)CC3)sc2c1`, the growth was 102% (inactive).

Take `CCOC(=O)c1ccc(NC(=O)Nc2ncc(Cl)cc2Cl)cc1`: the growth was 106% (inactive).

For the molecule `COc1cc(-c2nc(-c3nnc(-c4ccccc4Cl)o3)c3ccccn23)cc(OC)c1OC`, the growth was 101% (inactive).

Take `Nc1nc(N)c(NC(=O)CNc2ccc(C(=O)O)cc2)c(N)n1`: the growth was 105% (inactive).

`COc1cc(-c2cc(C(=O)N3CCN(C(=O)c4ccccc4NCc4cccs4)CC3)nc3cc(-c4ccccc4)nn23)cc(OC)c1OC`: the growth is 85.1% (inactive).

Turning to `COc1ccc(NC(=O)CSc2nc3ccccc3c(=O)n2CCc2ccccc2)cc1`, the growth was 59.4% (inactive).

Consider `COc1ccc(-c2nc3sc(C4CC4)nn3c2/C=C2/C(=O)Nc3ccc(OC)cc32)cc1`, for which the growth was 66.8% (inactive).

Consider `O=C(Nc1cccc(Br)c1)c1cc(=O)[nH]c2ccccc12`, for which the growth is 97.9% (inactive).

As to `FC(F)(F)c1ccc2nc(-c3nc(-c4ccccc4)n4ccccc34)[nH]c2c1`, the growth was 116% (inactive).

As to `Cc1cc(N(CCCNc2ccnc3cc(Cl)ccc23)Cc2cccs2)nc(Cl)n1`, the growth was 76.1% (inactive).

With `O=C1C(c2ccccc2)C2C=CC(C2)N1O` (centres undefined), the growth is 106% (inactive).

In the case of `CN1c2ccccc2[C@]2(Cc3ccccc3)Cc3ccccc3N[C@H]12`, the growth is 104% (inactive).

As for `CC1(C)CCC(=NNC(N)=S)CC1`, the growth is 108% (inactive).

On to `N=C(N)c1ccc(-c2ccc(-c3ccccc3)o2)nc1`, for which the growth was 82.7% (inactive).

For the molecule `O=c1[nH]c(-c2ccc(Cl)cc2)nc2sc3c(c12)CCCC3`, the growth was 76.6% (inactive).

For the origin of these results see PubChem BioAssay (NCI).
